Experiment in all cases: qHTS profiling for inhibitors of Plasmodium falciparum proliferation (AID 504749); note: nearly all actives have a fitted effect of over 60% in size
Conditions in all cases: P. falciparum in erythrocytes, SYBR Green DNA, 72 h; series mostly up to 28.7 µM
On the technique in general: In qHTS, concentration-response curves come from the screen itself.

Assay [1] relates to CP291. The method, boiled down:
(§1)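 SYBR Green fluorescence of parasite DNA, read after lysis and overnight dark incubation, measured growth over 72 h in erythrocyte culture at 0.3% parasitemia and 2.5% hematocrit. Data normalised to DMSO and 0.29 uM artemisinin, with plate-drift correction.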

In assay [2] the test system is CP305. In short, it runs like this: as §1
The subject of assay [3] is CP325. The method, boiled down: as §1
The test system of assay [4] is CP335. In short, it runs like this: as §1
Assay [5] has as its system DFO2036. In short, it runs like this: as §1
Assay [6] concerns DIV14. The method, boiled down:
as §1

In assay [7] the test system is DIV17. In short, it runs like this:
as §1

Assay [8] relates to DIV30. In short, it runs like this:
as §1

The subject of assay [9] is Dd2. The method, boiled down:
as §1

Assay [10] relates to ECU. In short, it runs like this:
as §1

Assay [11] has as its system FAB9. In short, it runs like this:
as §1

The subject of assay [12] is GB4. The method, boiled down:
as §1

Assay [13] concerns HB3. The method, boiled down: as §1
Assay [14] concerns ICS. In short, it runs like this:
as §1

Assay [15] has as its system JCK. The method, boiled down: as §1
Assay [16] concerns N140. The method, boiled down:
as §1

For assay [17], the system named is P93_24. The method, boiled down:
as §1

Assay [18] has as its system CP315. The method, boiled down:
as §1

For assay [19], the system named is CP297. In short, it runs like this:
as §1

For assay [20], the system named is CP329. The method, boiled down: as §1

Structures are written as SMILES. Results filed as inconclusive are left out. Active and inactive are the calls of the source. Calls come from the whole dose curve; as a rule, active = well fitted inhibition curve with a large enough effect; inconclusive = small, poorly fitted or top-dose-only effect; inactive = flat fitted curve, though single readings scatter.
Potency is the fitted concentration of half-maximal effect.

As for `O=C(CCCN1CCC(n2c(=O)[nH]c3ccccc32)CC1)c1ccc(F)cc1`, the Potency in assay [1] was 6.42 µM (active); in assay [2], 5.1 µM (active); in assay [3] it was 5.1 µM (active); in assay [4], 1.44 µM (active); in assay [5], 1.58 µM (active); in assay [6] it was 0.642 µM (active). The Potency is 0.642 µM (active) in assay [7]; 2.56 µM (active) in assay [8]; 1 µM (active) in [9]; 1.78 µM (active) in [10]; 3.98 µM (active) in assay [11]; 0.809 µM (active) in [12]. Besides, the Potency in assay [13] is 1 µM (active); in [14], 0.316 µM (active); in assay [15], 3.55 µM (active); in assay [16], 0.891 µM (active); in [17], 0.891 µM (active).
Take `CN1CCc2cc(Cl)c(O)cc2[C@H]2c3ccccc3CC[C@@H]21`: the Potency result in [18], in [3], in assay [11] and in assay [15] was “inactive” each time. Moreover, the Potency in [4] is 8.49 µM (active); in assay [9] it was 10 µM (active).
As to `CN1C(=O)[C@@H](NC(=O)c2cc3ccccc3[nH]2)N=C(c2ccccc2)c2ccccc21`, the Potency in assay [6] was 12 µM (active); in assay [7], 10.7 µM (active); in assay [9] it was 11.2 µM (active); in assay [10], 10 µM (active); in assay [12] it was 15.1 µM (active); in [14] it was 8.91 µM (active). The Potency result in assay [11] and in [15] was “inactive” each time.
For `O=C1NCN(c2ccccc2)C12CCN(CCCOc1ccc(F)cc1)CC2`, the Potency is 12 µM (active) in assay [19]; 8.49 µM (active) in assay [6]; 8.91 µM (active) in [9]; 6.75 µM (active) in assay [12]; 8.91 µM (active) in assay [17]. The Potency result in assay [18], in assay [20], in assay [10], in assay [11], in [13] and in [15] was “inactive” in each case.
As to `CCN(CC)CCOC(=O)C(C)(c1ccccc1)c1ccccc1`, the Potency result in [18], in assay [11], in [13] and in assay [15] was “inactive” throughout. Besides, the Potency in assay [4] is 4.78 µM (active); in assay [7], 6.01 µM (active); in [9], 0.0891 µM (active).
In the case of `COc1ccc(C(=O)N2CCCC2=O)cc1`, the Potency result in [2], in assay [18], in assay [3], in assay [20], in assay [4] and in assay [5] was “inactive” in each case. Further, the Potency entry in [6], in assay [8], in [9], in assay [10], in [11] and in [12] was “inactive” throughout. In addition, the Potency result in assay [13], in assay [14], in [15], in assay [16] and in assay [17] was “inactive” throughout.
As for `Clc1ccc(CO/N=C(\Cn2ccnc2)c2ccc(Cl)cc2Cl)c(Cl)c1`, the Potency in [1] was 12 µM (active); in assay [19], 4.78 µM (active); in assay [2], 13.5 µM (active); in assay [3], 13.5 µM (active); in assay [4], 6.01 µM (active); in [5], 3.98 µM (active). Moreover, the Potency in [6] is 1.51 µM (active); in [7], 1.9 µM (active); in assay [8], 3.38 µM (active); in assay [9], 4.47 µM (active); in assay [10] it was 2.24 µM (active); in assay [12] it was 1.69 µM (active). For the same molecule, the Potency in assay [13] is 7.94 µM (active); in assay [14], 1.12 µM (active); in [16], 2.24 µM (active); in assay [17], 2.24 µM (active).
Regarding `Cc1c(Cl)c(=O)oc2cc(OP(=O)(OCCCl)OCCCl)ccc12`, the Potency in [1] was 7.57 µM (active); in assay [19] it was 12 µM (active); in assay [2], 6.75 µM (active); in assay [3] it was 13.5 µM (active); in assay [20], 12 µM (active); in [5] it was 10 µM (active). Further, the Potency in [6] is 8.49 µM (active); in [10] it was 10 µM (active); in [12], 12 µM (active); in assay [13], 11.2 µM (active); in assay [14], 11.2 µM (active); in [16] it was 8.91 µM (active). Moreover, the Potency in assay [17] is 11.2 µM (active). In addition, the Potency result in assay [11] was “inactive”.
Turning to `C[C@]12C=CC(=O)C=C1CC[C@@H]1[C@@H]2CC[C@@]2(C)[C@H]1CC[C@]2(C)O`, the figures for the Potency in assay [19] and in assay [8] were 19 µM (active) and 16.9 µM (active), respectively. For the same molecule, the Potency result in assay [4], in assay [5], in assay [9], in [10], in [11] and in [13] was “inactive” in each case. In addition, the Potency result in assay [14], in [15], in [16] and in assay [17] was “inactive” throughout.
In the case of `COc1ccc(CN2CCNCC2)c(OC)c1OC`, the Potency in assay [1] was 5.1 µM (active). In addition, the Potency result in [4], in [5], in [9], in assay [10], in [11] and in assay [13] was “inactive” each time. The Potency result in assay [14], in assay [15], in assay [16] and in assay [17] was “inactive” throughout.
For `N#Cc1nn(-c2c(Cl)cc(C(F)(F)F)cc2Cl)c(N)c1S(=O)C(F)(F)F` (stereo not given), the Potency was 6.75 µM (active) in [1]; 10.7 µM (active) in assay [19]; 7.57 µM (active) in [2]; 7.57 µM (active) in [20]; 13.5 µM (active) in assay [4]; 4.78 µM (active) in assay [6]. In addition, the Potency in [7] is 7.57 µM (active); in assay [8], 9.53 µM (active); in assay [12], 7.57 µM (active); in [14], 5.62 µM (active); in assay [16] it was 7.94 µM (active).
With `Oc1ccc2[nH]cc(CCCCN3CC=C(c4ccccc4)CC3)c2c1`, the Potency in assay [19] is 15.1 µM (active); in assay [18], 16.9 µM (active); in [5], 10 µM (active); in assay [6] it was 13.5 µM (active); in assay [7], 13.5 µM (active); in [9] it was 11.2 µM (active). The Potency in assay [12] was 9.53 µM (active); in assay [14] it was 8.91 µM (active); in assay [17] it was 11.2 µM (active). Besides, the Potency entry in assay [11] and in assay [15] was “inactive” throughout.
Consider `OC(O)C(Cl)(Cl)Cl`, for which the Potency result in [1], in [2], in assay [18], in assay [3], in assay [20] and in [4] was “inactive” in each case. Further, the Potency result in assay [5], in [6], in assay [7], in assay [8], in assay [9] and in assay [10] was “inactive” in each case. Further, the Potency entry in assay [11], in assay [12], in assay [13], in assay [14], in assay [15] and in assay [16] was “inactive” each time. For the same molecule, the Potency entry in [17] is “inactive”.

Source of the values: PubChem BioAssay (NCATS).
